# The full list was thinned out, with hits kept by preference.
# STK33 inh = human STK33 kinase inhibition; inhibition, % at 12.5 µM; 27,000 compounds, 0.44% hits; ADP-Glo luminescence, MBP substrate; Q9BYT3; in the data active = inhibition above about 20%
# Target sequence (Q9BYT3 whole entry, looked up): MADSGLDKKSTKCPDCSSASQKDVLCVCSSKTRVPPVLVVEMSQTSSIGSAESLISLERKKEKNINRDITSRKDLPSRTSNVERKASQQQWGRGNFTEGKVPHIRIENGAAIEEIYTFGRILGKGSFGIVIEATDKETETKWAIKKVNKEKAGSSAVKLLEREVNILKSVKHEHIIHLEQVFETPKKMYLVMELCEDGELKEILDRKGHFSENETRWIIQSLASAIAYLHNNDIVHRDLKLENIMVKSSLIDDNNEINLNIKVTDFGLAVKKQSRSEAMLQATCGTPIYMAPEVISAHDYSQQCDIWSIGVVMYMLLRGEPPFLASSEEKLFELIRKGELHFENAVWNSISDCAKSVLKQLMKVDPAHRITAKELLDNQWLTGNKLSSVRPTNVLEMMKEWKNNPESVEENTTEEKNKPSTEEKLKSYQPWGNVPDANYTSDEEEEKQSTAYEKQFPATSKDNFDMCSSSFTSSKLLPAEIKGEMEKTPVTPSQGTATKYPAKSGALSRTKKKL
# NOMO-1 viab = STK33 inhibitor candidate reducing NOMO-1 cell viability; inhibition, % (concentration not given with the values); NOMO-1 AML viability, CellTiter-Glo luminescence, 72 h; 37,000 compounds, 7.5% hits; in the data active = inhibition above about 80%
# PD-1 reverse act = activators reversing PD-1 mediated T-cell inhibition; primary human CD4 T cells, PD-L1 beads, CellTiter-Glo 96 h; activation, % (no concentration beside the values); 29,000 tested, under 10 active; call rule not given here;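 also: 0% = median vehicle wells and 100% = positive control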
# * marks the source's active call; other numbers are inactive results; ? = inconclusive; . = not tested or not shown.
SMILES,STK33 inh,NOMO-1 viab,PD-1 reverse act
C[C@@H]1CN([C@H](C)CO)C(=O)c2cccc(NC(=O)Nc3ccc4c(c3)OCO4)c2O[C@H]1CN(C)Cc1ccc(-c2ccccc2)cc1,.,91*,-3
C[C@H](CO)N1C[C@H](C)[C@H](CN(C)CC2CCCCC2)Oc2c(NC(=O)Nc3ccc(C(F)(F)F)cc3)cccc2C1=O,.,116*,-5
COC(=O)c1cc(C(=O)NCc2ccccc2OC)cc([N+](=O)[O-])c1,5,32,-2
COc1ccc(CN(C)C[C@H]2Oc3ccc(NC(=O)CCCCCC(=O)Nc4ccccc4N)cc3CC(=O)N([C@@H](C)CO)C[C@H]2C)cc1,.,75,1
Cc1cc(C)cc(OCC(=O)Nc2cc(-c3nc4ccc(C)cc4o3)ccc2C)c1,11,105*,-6
CC(=O)c1cccc(NC(=O)Cn2nc(C)c([N+](=O)[O-])c2C)c1,1,9,2
COc1ccc(-c2ccc(CCC(=O)O)n2-c2ccc(N(C)C)cc2)cc1,-7,14,-2
C[C@H](CO)N1C[C@H](C)[C@H](CN(C)Cc2ccc3c(c2)OCO3)Oc2ccc(NC(=O)Nc3ccc(C(F)(F)F)cc3)cc2C1=O,-1,99*,0
C[C@@H]1CN([C@H](C)CO)C(=O)c2cc(NC(=O)Nc3ccc(C(F)(F)F)cc3)ccc2O[C@@H]1CN(C)S(=O)(=O)c1ccccc1,.,45,-1
O=C(Oc1cccc2ccccc12)c1ccccc1,.,40,-1
C[C@@H]1CN([C@H](C)CO)C(=O)c2cccc(NC(=O)Nc3ccc(C(F)(F)F)cc3)c2O[C@@H]1CN(C)C(=O)Nc1ccc(C(F)(F)F)cc1,.,98*,1
O=C(O)CN(c1cc(Cl)cc(Cl)c1)S(=O)(=O)c1ccccc1,-1,1,2
Cn1c(SCC(=O)Nc2cccc(Br)c2)nnc1-c1ccc(Cl)cc1,3,5,0
Cc1ccnc(N=Cc2c(C)[nH]n(-c3ccccc3)c2=O)c1,.,35,0
O=C(C[n+]1ccccc1)c1cc2ccccc2oc1=O,.,46,-1
C=C1C(=O)O[C@H]2[C@H]1C[C@H](OC(=O)/C(C)=C\C)/C(C)=C\CC[C@@]1(C)O[C@@H]21,-2,121*,-15
CC(=O)c1c(C)nc(-c2ccc(Cl)cc2)nc1NC(=O)Cc1ccccc1,-12,38,-3
Cc1ccc2nc(S/C=C/C(=O)c3ccccc3)[nH]c2c1,?,123*,-33
Cc1cccc(NC(=O)C(Cc2ccccc2)N2C(=O)c3cc(Cl)c(Cl)cc3C2=O)c1 (stereo not given),1,3,.
Cc1noc(C)c1NC(=O)Nc1ccc2c(c1)CC(=O)N([C@@H](C)CO)C[C@H](C)[C@H](CN(C)Cc1ccc(Cl)c(Cl)c1)O2,2,114*,0
C[C@@H]1CN([C@@H](C)CO)C(=O)c2cccc(NS(C)(=O)=O)c2O[C@@H]1CN(C)Cc1ccc(C(=O)Nc2ccccc2N)cc1,.,123*,-1
Cc1ccc([N+](=O)[O-])cc1NC(=O)Cn1cnc2ccccc2c1=O,2,-8,.
Cc1c(NC(=O)C(C)Oc2ccc(Cl)cc2Cl)cccc1-c1nc2ccccc2o1 (stereo not given),4,32,-1
C[C@@H]1CN([C@@H](C)CO)C(=O)c2cccc(NC(=O)Nc3ccccc3)c2O[C@@H]1CN(C)C(=O)Nc1ccc(C(F)(F)F)cc1,.,68,.
CCc1nnc(NC(=O)CSc2nc(-c3ccccc3)cc(C(F)(F)F)c2C#N)s1,0,5,3
SMILES,STK33 inh,NOMO-1 viab,PD-1 reverse act
CCOC(=O)c1c(NC(=O)Cn2cnc3ccccc3c2=O)sc(C)c1C,-6,43,1
O=C1CCCC(O)=C1C=Nc1cccc2ccccc12,.,43,0
C[C@@H]1CN([C@H](C)CO)C(=O)Cc2cc(NC(=O)Nc3ccc(F)cc3)ccc2O[C@@H]1CN(C)Cc1ccc(C(F)(F)F)cc1,1,?,-4
C[C@H](CO)N1C[C@H](C)[C@H](CN(C)Cc2ccc(Oc3ccccc3)cc2)Oc2ccc(NC(=O)Nc3ccc(F)cc3)cc2C1=O,.,66,1
CCn1c(SCC(=O)Nc2ccc(I)cc2C)nnc1-c1ccccc1,0,-7,0
C[C@@H]1CN([C@@H](C)CO)C(=O)c2cc(NS(=O)(=O)c3ccc(F)cc3)ccc2O[C@H]1CN(C)Cc1ccc(Oc2ccccc2)cc1,0,98*,-2
CCOc1cccc(NC(=O)C2CC(=O)N(/N=C(\C)c3ccc(Br)s3)C(=N)S2)c1 (stereo not given),.,9,1
C[C@@H]1CN([C@H](C)CO)C(=O)c2cc(NS(=O)(=O)c3ccc(Cl)cc3)ccc2O[C@@H]1CN(C)Cc1ccc(Oc2ccccc2)cc1,.,122*,0
C[C@@H]1CN([C@@H](C)CO)C(=O)Cc2cc(NS(=O)(=O)c3cn(C)cn3)ccc2O[C@@H]1CN(C)Cc1ccc(C(=O)Nc2ccccc2N)cc1,.,32,1
C[C@@H]1CCCCO[C@H](CN(C)Cc2ccc(C(=O)O)cc2)[C@@H](C)CN([C@H](C)CO)C(=O)c2cc(NC(=O)c3ccccc3)ccc2O1,-1,0,1
C[C@H](CO)N1C[C@H](C)[C@H](CN(C)Cc2ccc(C(=O)Nc3ccccc3N)cc2)Oc2ccc(NC(=O)c3ccncc3)cc2CC1=O,.,128*,-3
CC(C)(C)c1cc(C(F)(F)F)c(C#N)c(SCC(=O)Nc2cccc(F)c2)n1,4,39,-3
Cc1ccc(S(=O)(=O)Nc2ccc3c(c2)C(=O)N([C@@H](C)CO)C[C@H](C)[C@@H](CN(C)Cc2ccc(Oc4ccccc4)cc2)O3)cc1,3,106*,-2

# Screens (PubChem BioAssay)
